PubChem BioAssay (NCATS)
Inconclusive results are not listed. Active and inactive are the calls of the source. Unless noted, calls come from the whole dose curve; as a rule, active = well fitted curve in the direction sought with a large enough effect; inconclusive = small, poorly fitted or top-dose-only effect, or another doubt; inactive = no such curve, though single readings can be large; an effect the other way counts as inactive or inconclusive.

Assays:
[1] = Validation of Assay for Modulators of Lamin A Splicing (AID 1459; active = well fitted curve in the direction sought with a large enough effect in the signal ratio; the % refers to the signal ratio;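 note: cells exposed to compound for two days before reading; 0% is about no effect; ratio rise marks activators and ratio drop marks inhibitors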)
In short: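 Splicing correction is reported by an EGFP-containing lamin A minigene in stably transfected S3 HeLa cells, while DsRed2 controls for viability and nonspecific signal. Cells are exposed to compounds for 48 hrs before the GFP over RFP ratio is taken.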

[2] = qHTS Assay for Lipid Storage Modulators (AID 1519; calls by dose curve); settings: Drosophila S3 cells, BODIPY lipid droplet/cell ratio, laser cytometry, cells loaded with oleic acid
In short: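 Cells seeded at 5,000 per well were treated with compounds over a concentration series and loaded with oleic acid (400 uM, as added). Lipid droplet fluorescence (488 nm excitation, 500-530 nm channel) was read by laser-scanning cytometry and normalized to 20 uM Triacsin C.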

[3] = target: DNA repair nuclease/redox regulator APEX1 (Homo sapiens) (UniProt P27695); test: qHTS Validation Assay for Inhibitors of the Human Apurinic/apyrimidinic Endonuclease 1 (APE1) (AID 1705;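 note: TAMRA fluorescence gain over two minutes as APE1 cuts a quenched THF abasic duplex; % is set by controls: 0 for no effect and ±100 for the full control effect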)
In short: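 Endonuclease activity of human APE1 is followed as dequenching when the enzyme incises a tetrahydrofuran abasic site in a short duplex labelled 5'-TAMRA/3'-BHQ-2 (50 nM final), after 15 min enzyme–compound preincubation at room temperature.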

[4] = Counterscreen for APE1 Inhibitors: Fluorescent Dye Displacement Validation Assay (AID 1707);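 note: plate controls were ThO with dsDNA and no compound for no effect and ThO without dsDNA for full effect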
In short: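 Loss of Thiazole Orange fluorescence marks promiscuous DNA binders. The dye (250 nM) is mixed with 50 nM abasic-site dsDNA in pH7.5 Tris buffer containing MgCl2, then compounds are added and emission is read once.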

[5] = target: Endonuclease 4 (Escherichia coli (strain K12)) (UniProt P0A6C1); test: Counterscreen for APE1 Inhibitors: qHTS Validation Assay for Inhibitors of Endonuclease IV (AID 1708); note: % is set by controls: 0 for no effect and ±100 for the full control effect
In short: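 Enzyme (2 nM) + compound, 15 min RT; add 50 nM TAMRA/BHQ-2 THF-site dsDNA; kinetic read ex525/em598, 3 reads/60 s; activity = read 3 − read 1. Buffer Tris pH 7.5, 50 mM NaCl, 2 mM MgCl2, DTT, Tween-20.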

[6] = qHTS for differential inhibitors of proliferation of Plasmodium falciparum line GB4 (AID 1816); settings: Potency: Plasmodium falciparum GB4 proliferation inhibition;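 note: parasite growth measured after 72 h incubation; 0% = vehicle DMSO and -100% = reference inhibitor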
[7] = qHTS for differential inhibitors of proliferation of Plasmodium falciparum line 3D7 (AID 1876);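 note: parasite growth measured after three days of culture; 0% = vehicle wells and -100% = reference inhibitor wells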
[8] = qHTS for differential inhibitors of proliferation of Plasmodium falciparum line D10 (AID 1877);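 note: parasites grown with compound for 72 h before DNA staining; plate controls were vehicle wells for no effect and reference inhibitor wells for full effect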
[9] = qHTS for differential inhibitors of proliferation of Plasmodium falciparum line Dd2 (AID 1882); settings: Potency: Plasmodium falciparum Dd2 proliferation inhibition;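 note: plate controls were DMSO vehicle for no effect and 0.29 µM artemisinin for full effect; nearly all actives have a fitted effect of over 65% in size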
In short: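 SYBR Green DNA fluorescence (ex 485, em 535 nm) after overnight lysis quantifies parasite growth; compound exposure lasted 72 h at 37 C on infected red cells at 2.5% hematocrit, 0.3% parasitemia (final). Artemisinin 0.29 uM and vehicle wells define normalization.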

[10] = qHTS for differential inhibitors of proliferation of Plasmodium falciparum line HB3 (AID 1886); settings: Potency: Plasmodium falciparum HB3 proliferation inhibition;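 note: parasites grown with compound for 72 h before SYBR Green readout; plate controls were vehicle for no effect and reference inhibitor for full effect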
[11] = qHTS Assay for Modulators of Human Peripheral Myelin Protein 22 (PMP22) Expression/Activity (AID 1967; active = well fitted curve in the direction sought with a large enough effect in the signal ratio; the % refers to the signal ratio;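 note: 0% = untreated cells and 100% end not stated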)
In short: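 Quantitative HTS in a mouse Schwann cell line expressing dual click beetle luciferases: Pmp22 promoter (green) and control EF-alpha promoter (red). After 24h treatment, corrected green/red signal ratio gave %Activity relative to untreated cells.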

[12] = target: Ferritin light chain (Equus caballus) (UniProt P02791); test: qHTS Validation Assay for Identification of Novel General Anesthetics (AID 2323); note: % is set by controls: 0 for no effect and ±100 for the full control effect
Ferritin light chain (Equus caballus), sequence (P02791 2-175 limits assumed): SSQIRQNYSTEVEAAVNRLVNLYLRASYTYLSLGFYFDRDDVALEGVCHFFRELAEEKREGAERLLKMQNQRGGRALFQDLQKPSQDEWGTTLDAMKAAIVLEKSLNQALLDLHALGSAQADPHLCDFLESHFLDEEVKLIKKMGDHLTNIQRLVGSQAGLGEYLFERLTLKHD
In short: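 Apoferritin from horse spleen (10 uM) was mixed with 1-aminoanthracene at 50% saturation in PBS, then compounds were added. After 10 min at room temperature, fluorescence was read (ex 380 nm, em 535 nm) and normalized to free-probe and complex controls.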

[13] = target: ATP-dependent DNA helicase Q1 (Homo sapiens) (UniProt P46063); test: qHTS Validation Assay for Inhibitors of RecQ-Like Dna Helicase 1 (RECQ1) (AID 2353);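 note: plate controls were DMSO vehicle for no effect and enzyme-free control for full effect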
In short: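 RECQ1T1 50 nM; forked duplex (20 bp + 30-nt ss tails) 200 nM, ATP 2 mM final; pH 8.0, 2 mM MgCl2, 2.5 ug/ml poly(dI-dC); 15 min compound preincubation; discontinuous kinetic read over 2 h at RT.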

[14] = target: RecQ-like DNA helicase BLM (Homo sapiens) (UniProt P54132); test: qHTS Validation Assay for Inhibitors of Bloom's syndrome helicase (BLM) (AID 2364);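 note: plate controls were DMSO vehicle for no effect and enzyme-free control for full effect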
In short: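 BLM 50 nM in 25 mM Tris-HCl pH 8.0, 5 mM NaCl, 2 mM MgCl2, 1 mM DTT, 0.01% Tween-20, 2.5 ug/ml poly(dI-dC); 15 min cpd preinc, RT. Start: 200 nM forked DNA + 2 mM ATP (final). TAMRA read, 2 reads 2 h apart.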

[15] = Cytometric Cell-Based qHTS for Inhibitors of the mTORC1 Signaling Pathway in MEF (Tsc2-/-, p53-/-) Cells (AID 2660);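 note: Tsc2 and p53 null MEFs carrying empty vector with compound for 24 h; percent of cells above a phospho-rpS6 to PI ratio cutoff in each well; plate controls were DMSO for no effect and rapamycin for full effect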
In short: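 Percent of cells positive for normalized phospho-S6 staining is reported, with the cutoff set from rapamycin (7.5 nM) versus DMSO wells. Tsc2-/-, p53-/- MEFs received compound for 24 hrs.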

[16] = High Content Imaging Cell-Based qHTS for Inhibitors of the mTORC1 Signaling Pathway in MEF (Tsc2-/-, p53-/-) Cells (AID 2666); settings: at 38.3 µM (top of the series);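 note: percent of cells scored positive for phospho-rpS6 Ser235/236 immunostaining by imaging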
In short: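 Inhibition of rpS6 phosphorylation is measured by immunofluorescence imaging in empty-vector Tsc2-/-, p53-/- mouse embryonic fibroblasts after 24 hrs compound exposure at 37 degree Celsius. Results are reported as % positive cells per well.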

[17] = High Content Imaging Cell-Based qHTS for Inhibitors of the mTORC1 Signaling Pathway in MEF Cells (AID 2667);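 note: Tsc2-/- p53-/- MEFs stably re-expressing wild-type Tsc2 exposed 24 h; plate controls were DMSO wells for no effect and rapamycin control wells for full effect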
In short: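 Fixed-cell imaging of phospho-S6 (Ser235/236, Alexa-488) after 24 hrs of compound treatment at 37 degree Celsius. Signal was normalized to Hoechst, and thresholds from the highest and lowest wells split cells into % active versus % non-active.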

[18] = Cytometry Cell-Based qHTS for Inhibitors of the mTORC1 Signaling Pathway in MEF cells (AID 2668);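 note: Tsc2-/- p53-/- mouse embryonic fibroblasts stably re-expressing wild-type Tsc2; percent cells positive for phospho-rpS6 Ser235/236 relative to propidium iodide stain; plate controls were DMSO wells for no effect and 7.5 nM rapamycin control wells for full effect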
In short: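 Pathway inhibition in WT Tsc2-rescued Tsc2-/-, p53-/- MEFs is measured as the Alexa-488 phospho-rpS6 to propidium iodide intensity ratio after 24 hrs of compound at 37 degree Celsius. PI-stained cell number gives viability.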

[19] = target: Ubiquitin carboxyl-terminal hydrolase 2 (Homo sapiens) (UniProt O75604); test: qHTS Validation Assay for Inhibitors of Ubiquitin-specific Protease USP2a Using CHOP2 as the Reporter (AID 463106);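 note: plate controls were DMSO for no effect and full inhibition by NEM for full effect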
Ubiquitin carboxyl-terminal hydrolase 2 (Homo sapiens), sequence (O75604 whole entry, looked up): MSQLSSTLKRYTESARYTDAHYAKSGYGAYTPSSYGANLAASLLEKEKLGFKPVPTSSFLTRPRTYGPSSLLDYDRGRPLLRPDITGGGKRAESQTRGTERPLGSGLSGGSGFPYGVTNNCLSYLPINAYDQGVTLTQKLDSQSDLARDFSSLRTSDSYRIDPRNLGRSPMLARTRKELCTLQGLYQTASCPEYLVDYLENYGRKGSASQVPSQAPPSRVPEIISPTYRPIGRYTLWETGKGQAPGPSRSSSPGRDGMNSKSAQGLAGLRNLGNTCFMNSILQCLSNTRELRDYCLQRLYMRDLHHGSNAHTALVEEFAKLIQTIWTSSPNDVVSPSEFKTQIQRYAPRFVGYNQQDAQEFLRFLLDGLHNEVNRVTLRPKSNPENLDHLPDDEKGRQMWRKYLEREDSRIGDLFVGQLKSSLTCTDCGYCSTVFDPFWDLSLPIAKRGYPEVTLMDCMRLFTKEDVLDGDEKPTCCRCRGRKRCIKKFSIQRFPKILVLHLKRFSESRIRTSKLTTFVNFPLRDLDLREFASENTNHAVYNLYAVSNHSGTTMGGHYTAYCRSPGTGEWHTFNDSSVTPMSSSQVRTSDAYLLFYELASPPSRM
In short: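 Inhibition is expressed relative to NEM as the full-inhibition control, with concentration-response curves classed by fit quality, magnitude and activity. Enzyme (USP2 core, 10nM) meets 25nM Ub-CHOP2 after compound preincubation; readings are taken at 60min.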

[20] = target: DNA polymerase III PolC-type (Bacillus subtilis (strain 168)) (UniProt P13267); test: qHTS Validation Assay for the Inhibitors of DNA Replication in Gram-Positive Bacteria (AID 485295);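 note: reconstituted holoenzyme with PolC plus beta clamp SSB and primase; PicoGreen fluorescence of double-stranded DNA made on primed circular M13 template; 0% = DMSO wells and -100% = EDTA-quenched background wells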
In short: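 Primed replication of single-stranded M13Gori by a four-protein B. subtilis holoenzyme is measured at room temperature. Double-stranded product is quantified by PicoGreen fluorescence after an EDTA stop; inhibition is scaled between DMSO and EDTA controls.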

[21] = target: Tumor susceptibility gene 101 protein (Homo sapiens) (UniProt Q99816); test: qHTS Validation Assay for Iinhibitors of HIV-1 Budding by Blocking the Interaction of PTAP/TSG101 (AID 485342; calls by dose curve; note: 0% is about no effect)
In short: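 Fluorescence anisotropy measured PTAP-Tsg101 interaction. Final concentrations were 10 uM protein domain and 50 nM labeled peptide, equilibrated 20 min at room temperature.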

[22] = qHTS Validation Assay to Find Inhibitors of Chronic Active B-Cell Receptor Signaling (AID 485345; active = well fitted curve in the direction sought with a large enough effect in the main read-out, with a control signal flat, not every such curve was filed as active;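 note: 0% = untreated basal cells and 100% = 10 µM MG-132 proteasome inhibitor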)
In short: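 TMD8 ABC-DLBCL cells with dox-inducible green luciferase–IκBα fusion and red native luciferase; compounds 46 uM–3 nM, 4 h at 37C with doxycycline in 0.5% FBS IMDM. Green/red ratio normalized to basal and 10 uM MG-132.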

[23] = target: Beta-2 adrenergic receptor (Homo sapiens) (UniProt P07550); test: qHTS validation assay of beta-arrestin-biased ligands of beta2-adrenergic receptor (AID 485366); note: 0% is about no effect
Beta-2 adrenergic receptor (Homo sapiens), sequence (P07550 whole entry, looked up): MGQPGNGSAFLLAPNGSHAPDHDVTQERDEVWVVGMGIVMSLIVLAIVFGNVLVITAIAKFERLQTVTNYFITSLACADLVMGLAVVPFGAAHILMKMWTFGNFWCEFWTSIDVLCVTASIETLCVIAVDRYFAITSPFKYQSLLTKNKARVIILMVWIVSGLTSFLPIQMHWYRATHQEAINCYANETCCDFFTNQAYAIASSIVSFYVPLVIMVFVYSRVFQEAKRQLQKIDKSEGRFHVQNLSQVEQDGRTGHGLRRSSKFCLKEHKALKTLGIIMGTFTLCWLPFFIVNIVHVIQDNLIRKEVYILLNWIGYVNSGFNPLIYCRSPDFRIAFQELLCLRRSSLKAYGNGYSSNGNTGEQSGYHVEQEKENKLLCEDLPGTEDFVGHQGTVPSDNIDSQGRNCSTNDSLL
In short: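 Screening used a titration range of up to 46 microM in a beta-arrestin recruitment Tango luciferase assay. Cells in 1% FBS medium were treated 18 hr at 37 degrees C, and luminescence was normalized to %Activity.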

[24] = target: Thioredoxin reductase 1, cytoplasmic (Rattus norvegicus) (UniProt O89049); test: qHTS Assay for Substrates of Mammalian Selenoprotein Thioredoxin Reductase 1 (TrxR1) (AID 488772);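 note: 0% is about no effect; a drop in NADPH fluorescence below the no-compound background marks a TrxR1 substrate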
Thioredoxin reductase 1, cytoplasmic (Rattus norvegicus), sequence (O89049 whole entry, looked up): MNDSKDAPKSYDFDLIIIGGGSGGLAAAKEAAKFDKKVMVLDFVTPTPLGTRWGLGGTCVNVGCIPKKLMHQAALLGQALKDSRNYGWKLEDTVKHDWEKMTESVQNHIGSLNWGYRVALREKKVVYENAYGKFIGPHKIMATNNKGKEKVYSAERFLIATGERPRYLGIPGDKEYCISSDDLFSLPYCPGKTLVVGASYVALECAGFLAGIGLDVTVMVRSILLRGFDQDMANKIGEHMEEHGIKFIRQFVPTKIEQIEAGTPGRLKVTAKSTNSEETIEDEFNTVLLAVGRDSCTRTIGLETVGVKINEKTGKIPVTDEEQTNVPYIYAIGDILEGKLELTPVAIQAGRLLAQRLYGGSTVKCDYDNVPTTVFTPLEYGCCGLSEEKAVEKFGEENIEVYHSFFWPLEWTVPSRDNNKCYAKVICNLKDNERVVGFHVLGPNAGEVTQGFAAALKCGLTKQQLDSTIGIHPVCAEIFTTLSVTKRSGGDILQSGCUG
In short: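 In this dual-purpose format, potential substrates are identified from the first fluorescence read after selenite addition, not from the 8-minute delta. Rat enzyme is preincubated with NADPH and then with compound at ~22 deg C.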

[25] = target: Thioredoxin reductase 1, cytoplasmic (Rattus norvegicus) (UniProt O89049); test: qHTS Assay for Inhibitors of Mammalian Selenoprotein Thioredoxin Reductase 1 (TrxR1) (AID 488773); settings: Potency: inhibition;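 note: drop in NADPH fluorescence over an 8 min run after selenite addition; % is set by controls: 0 for no effect and ±100 for the full control effect; nearly all actives have a fitted effect of over 40% in size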
In short: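 Inhibition is scored from the loss of NADPH fluorescence between first and last reads of an 8-min kinetic run. Selenite (400 uM) was the substrate, added after 15 min compound preincubation at room temperature.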

[26] = target: Flap endonuclease 1 (Homo sapiens) (UniProt P39748); test: qHTS Validation Assay for the Inhibitors of Human Flap endonuclease 1 (FEN1) (AID 488816); note: % is set by controls: 0 for no effect and ±100 for the full control effect
Flap endonuclease 1 (Homo sapiens), sequence (P39748 whole entry, looked up): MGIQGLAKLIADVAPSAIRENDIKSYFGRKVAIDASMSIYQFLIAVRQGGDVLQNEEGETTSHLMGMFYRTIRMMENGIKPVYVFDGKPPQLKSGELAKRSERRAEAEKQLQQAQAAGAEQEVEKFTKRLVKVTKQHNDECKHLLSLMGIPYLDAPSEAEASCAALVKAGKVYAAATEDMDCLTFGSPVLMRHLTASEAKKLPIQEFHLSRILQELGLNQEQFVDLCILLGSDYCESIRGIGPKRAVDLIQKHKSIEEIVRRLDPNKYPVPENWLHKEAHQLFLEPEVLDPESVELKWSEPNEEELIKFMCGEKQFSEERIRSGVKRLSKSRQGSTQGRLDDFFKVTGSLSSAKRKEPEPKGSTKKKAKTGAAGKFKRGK
In short: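 Steps: add FEN1 (10 nM reagent) or buffer only; pin compounds; hold 15 min at room temperature; start with substrate, 50 nM final; read at 0 and 15 min; correct, normalize and fit a four-parameter Hill curve.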

[27] = target: M-phase phosphoprotein 8 (Homo sapiens) (UniProt Q99549); test: qHTS Validation Assay for Inhibitors for MPP8 Chromodomain Interactions with Methylated Histone Tails (AID 488949);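 note: AlphaScreen signal from MPP8 chromodomain bound to biotinylated H3K9me3 peptide; top concentration of the series differs between compounds; % is set by controls: 0 for no effect and ±100 for the full control effect; nearly all actives have a fitted effect of over 55% in size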
M-phase phosphoprotein 8 (Homo sapiens), sequence (Q99549 whole entry, looked up): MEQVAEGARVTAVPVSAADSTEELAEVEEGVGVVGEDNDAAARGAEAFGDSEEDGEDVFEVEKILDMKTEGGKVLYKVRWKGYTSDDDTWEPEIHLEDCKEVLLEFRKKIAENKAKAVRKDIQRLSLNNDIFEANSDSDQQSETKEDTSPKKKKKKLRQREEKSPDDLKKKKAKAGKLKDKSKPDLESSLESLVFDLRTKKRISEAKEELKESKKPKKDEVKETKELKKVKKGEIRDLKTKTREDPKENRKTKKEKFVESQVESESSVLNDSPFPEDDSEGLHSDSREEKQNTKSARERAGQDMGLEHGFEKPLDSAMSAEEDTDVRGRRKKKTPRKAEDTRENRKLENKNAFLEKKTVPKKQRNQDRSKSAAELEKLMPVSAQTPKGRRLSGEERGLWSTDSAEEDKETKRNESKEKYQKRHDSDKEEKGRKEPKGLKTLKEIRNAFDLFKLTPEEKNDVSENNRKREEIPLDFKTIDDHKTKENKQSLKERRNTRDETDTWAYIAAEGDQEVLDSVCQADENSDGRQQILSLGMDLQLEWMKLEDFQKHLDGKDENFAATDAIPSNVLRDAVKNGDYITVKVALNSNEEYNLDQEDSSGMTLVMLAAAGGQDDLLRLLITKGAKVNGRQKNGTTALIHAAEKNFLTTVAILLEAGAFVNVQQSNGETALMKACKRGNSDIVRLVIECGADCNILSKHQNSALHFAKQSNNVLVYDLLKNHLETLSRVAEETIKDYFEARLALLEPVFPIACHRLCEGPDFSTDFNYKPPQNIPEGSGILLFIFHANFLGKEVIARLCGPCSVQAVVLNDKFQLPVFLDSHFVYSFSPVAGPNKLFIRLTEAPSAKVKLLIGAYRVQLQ
In short: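 Disruption of the preformed MPP8–trimethyl-H3K9 peptide complex (both 50 nM, 30 min, RT) is measured after 30 min compound exposure, using AlphaScreen proximity beads; aurintricarboxylic acid titration serves as plate control.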

[28] = target: Chromobox protein homolog 1 (Homo sapiens) (UniProt P83916); test: qHTS Validation Assay for Inhibitors of HP1-beta Chromodomain Interactions with Methylated Histone Tails (AID 488953);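 note: loss of AlphaScreen luminescence from HP1-beta binding biotinylated H3K9me3 peptide; % is set by controls: 0 for no effect and ±100 for the full control effect; nearly all actives have a fitted effect of over 50% in size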
Chromobox protein homolog 1 (Homo sapiens), sequence (P83916 whole entry, looked up): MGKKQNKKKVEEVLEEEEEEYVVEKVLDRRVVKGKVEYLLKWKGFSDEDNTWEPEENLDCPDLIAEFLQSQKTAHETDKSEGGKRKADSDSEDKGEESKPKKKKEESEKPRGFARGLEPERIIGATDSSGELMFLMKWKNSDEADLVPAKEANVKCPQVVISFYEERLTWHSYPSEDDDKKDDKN
In short: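 Disruption of preformed HP1-beta:H3K9me3 peptide complexes (both 50 nM, PBS pH 7.4 with 0.01% Tween-20) is measured by AlphaScreen after 30 min compound exposure at room temperature, using streptavidin donor and nickel chelate acceptor beads at 10 ug/mL final.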

[29] = target: Methanococcus maripaludis chaperonin (MmCpn) (UniProt Q6LX38); test: High-Throughput Screening for Modulators of Cytosolic Chaperonin Activity: MmCpn Primary Screen (AID 488978);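 note: 50 nM MmCpn enzyme hydrolysing 30 µM ATP at 37 °C; 0% is about no effect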
Methanococcus maripaludis chaperonin (MmCpn), sequence (Q6LX38 1-543): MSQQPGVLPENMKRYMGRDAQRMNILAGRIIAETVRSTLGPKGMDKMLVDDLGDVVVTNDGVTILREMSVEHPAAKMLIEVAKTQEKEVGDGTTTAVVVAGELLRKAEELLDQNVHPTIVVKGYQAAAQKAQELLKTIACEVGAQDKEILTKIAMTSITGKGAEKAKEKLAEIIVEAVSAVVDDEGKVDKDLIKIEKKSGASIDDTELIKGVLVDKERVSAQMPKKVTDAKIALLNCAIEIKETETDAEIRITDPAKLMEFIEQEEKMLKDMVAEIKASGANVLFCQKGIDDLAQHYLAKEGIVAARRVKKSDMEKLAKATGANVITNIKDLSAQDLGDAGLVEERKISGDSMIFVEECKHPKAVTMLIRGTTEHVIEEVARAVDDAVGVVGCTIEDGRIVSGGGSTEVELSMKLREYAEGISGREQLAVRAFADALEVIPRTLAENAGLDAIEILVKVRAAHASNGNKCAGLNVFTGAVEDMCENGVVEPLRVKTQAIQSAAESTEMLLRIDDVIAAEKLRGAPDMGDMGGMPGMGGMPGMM
In short: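 Measures ATPase turnover of the M. maripaludis chaperonin (50 nM final) against 30 uM ATP over 10 min at 37C, with compound added 5 min beforehand at room temperature. ADP is quantified by HTRF immunodetection.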

[30] = target: Transient receptor potential cation channel subfamily V member 1 (Homo sapiens) (UniProt Q8NER1); test: HTS Assay for Compounds that Act as Enhancers of the Vanilloid Receptor 1 (AID 488979); note: 0% is about no effect
Transient receptor potential cation channel subfamily V member 1 (Homo sapiens), sequence (Q8NER1 whole entry, looked up): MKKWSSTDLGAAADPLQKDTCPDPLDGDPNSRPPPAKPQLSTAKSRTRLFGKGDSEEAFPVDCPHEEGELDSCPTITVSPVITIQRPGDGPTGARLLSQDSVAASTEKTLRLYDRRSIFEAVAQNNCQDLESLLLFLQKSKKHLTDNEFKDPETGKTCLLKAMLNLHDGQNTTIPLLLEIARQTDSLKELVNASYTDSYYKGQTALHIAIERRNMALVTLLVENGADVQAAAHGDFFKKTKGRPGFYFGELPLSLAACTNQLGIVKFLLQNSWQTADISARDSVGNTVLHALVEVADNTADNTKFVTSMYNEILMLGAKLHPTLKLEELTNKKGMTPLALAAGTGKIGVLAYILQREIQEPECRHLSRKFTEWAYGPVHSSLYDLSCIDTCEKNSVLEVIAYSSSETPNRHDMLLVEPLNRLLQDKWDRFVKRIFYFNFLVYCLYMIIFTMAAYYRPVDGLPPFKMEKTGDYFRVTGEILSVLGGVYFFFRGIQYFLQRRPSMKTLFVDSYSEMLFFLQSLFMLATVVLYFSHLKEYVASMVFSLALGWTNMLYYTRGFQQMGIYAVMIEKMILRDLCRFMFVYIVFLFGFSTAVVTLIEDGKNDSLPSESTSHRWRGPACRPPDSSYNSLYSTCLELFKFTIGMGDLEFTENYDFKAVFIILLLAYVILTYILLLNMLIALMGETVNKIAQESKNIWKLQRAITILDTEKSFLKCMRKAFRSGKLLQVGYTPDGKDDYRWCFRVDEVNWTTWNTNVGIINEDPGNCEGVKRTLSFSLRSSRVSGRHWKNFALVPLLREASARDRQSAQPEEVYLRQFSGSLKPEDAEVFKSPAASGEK
In short: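 TRPV1-expressing cells loaded with Fluo-8 calcium dye; compounds added and calcium influx read kinetically for 3 min (agonist phase), then capsaicin at EC20 added and read 2 min more for enhancement. Fluorescence ex 480/em 520 nm.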

[31] = target: Thyrotropin receptor (Homo sapiens) (UniProt P16473); test: qHTS Assay for Antagonists of the Thyroid Stimulating Hormone Receptor (AID 488980); note: 0% is about no effect
In short: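 Cells expressing human TSHR (HEK293) are dispensed in HBSS/HEPES containing 70 uM RO 20-1724, compound is added, then TSH at EC80 (4 nM final). Antibody in lysis buffer follows, 30 minutes at room temperature before HTRF detection.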

[32] = target: D(1A) dopamine receptor (Homo sapiens) (UniProt P21728); test: HTS Assay for Allosteric Agonists of the Human D1 Dopamine Receptor: Primary Screen for Agonists (AID 488981); note: 0% is about no effect
D(1A) dopamine receptor (Homo sapiens), sequence (P21728 whole entry, looked up): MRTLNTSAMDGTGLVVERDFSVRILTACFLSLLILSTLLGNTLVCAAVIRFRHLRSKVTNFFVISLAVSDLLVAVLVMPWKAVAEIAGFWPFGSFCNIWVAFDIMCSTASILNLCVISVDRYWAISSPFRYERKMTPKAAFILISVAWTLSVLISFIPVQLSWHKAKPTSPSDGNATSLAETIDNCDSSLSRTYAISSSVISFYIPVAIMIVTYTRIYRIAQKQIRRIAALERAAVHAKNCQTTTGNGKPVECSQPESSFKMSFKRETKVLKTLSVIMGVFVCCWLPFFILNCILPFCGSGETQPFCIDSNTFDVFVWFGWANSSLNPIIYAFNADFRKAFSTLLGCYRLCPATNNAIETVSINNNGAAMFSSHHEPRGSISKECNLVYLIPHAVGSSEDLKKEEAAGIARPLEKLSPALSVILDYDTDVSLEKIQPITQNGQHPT
In short: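 Tetracycline-induced HEK293 T-REx cells force-coupled to calcium signalling were incubated overnight at 30 C and dye-loaded at room temperature. Calcium flux over 180 s after compound addition flagged agonists; a further 180 s read after EC20 dopamine flagged potentiators.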

[33] = target: D(1A) dopamine receptor (Homo sapiens) (UniProt P21728); test: HTS Assay for Allosteric Agonists of the Human D1 Dopamine Receptor: Primary Screen for Antagonists (AID 488983);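 note: calcium flux response to an EC80 dopamine challenge measured with no-wash dye; % is set by controls: 0 for no effect and ±100 for the full control effect; nearly all actives have a fitted effect of over 65% in size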
In short: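 Kinetic fluorescence at 1 cycle/sec tracked intracellular calcium in force-coupled, tetracycline-inducible HEK293 T-REx D1 cells. Loss of response to an EC80 dopamine dose, given 180 s after compound, marked antagonists.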

[34] = Validation screen for small molecules that induce genotoxicity in human embryonic kidney (HEK293T) cells expressing luciferase-tagged ELG1 (AID 493106)
In short: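 Cells were dispensed at 2,000 per well, then 23 nL compound or DMSO was pinned in. After 16 hr at 37 °C and 5% CO2, ONE-Glo reagent was added. Luciferase activity was measured following 30 min at room temperature.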

Cc1cccc(/C=C/c2ccccc2)n1
54.4%: max response ([2]; measured here: cell count channel max response)
55.9%: max response ([2]; measured here: lipid channel max response)
active: Potency [34] 4.11 µM
inactive: outcome [1] | activity change, negative = inhibition ([2]; at 57.5 µM (top of the series)) 1.78% | Potency [3] | Potency [4] | Potency [5] | Potency [6] | Potency [7] | Potency [8] | Potency [9] | Potency [10] | outcome [11] | outcome [12] | Potency [13] | Potency [14] | outcome [15] | outcome [16] | Potency [17] | Potency [18] | Potency [19] | Potency [20] | outcome [21] | outcome [22] | outcome [23] | outcome [24] | Potency [25] | Potency [26] | Potency [27] | Potency [28] | outcome [29] | outcome [30] | outcome [31] | outcome [32] | outcome [33]
